Source: PubChem
Sampled rows, rich in hits. Any-hit rate of the full collection: about 4%.
KKLEB tox: cytotoxicity in KKLEB CF airway cells, primary screen, cytotoxicity control for CF NF-kB inhibitor project, cell-based, uHTS, fluorescence assay plates; KKLEB CF airway cells viability, ATPlite luminescence, overnight; hits give low values; cells stimulated with P. aeruginosa culture filtrate; activity change (cytotoxicity), % at 5 µM; hit rate 0.36% among 360,000;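 active = corrected activity change at or below -50% at 5 µM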
TWEAK Fn14 block: inhibitors of TWEAK-Fn14 signaling, primary screen, luciferase reporter cells, uHTS. TWEAK-stimulated Fn14 reporter cells, luciferase luminescence, 8 h. inhibition, % at 10 µM. hit rate 2% among 360,000; in the data active = inhibition above about 50%
CF NFkB block: inhibitors of PAF-induced NF-kB signaling, primary screen, cell-based, GFP fluorescence, uHTS. inhibition, % at 5 µM. hit rate 0.86% among 360,000. KKLEB NF-kB-GFP reporter, GFP fluorescence overnight;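 active = at least 50% inhibition at 5 µM, scaled per plate between neutral and stimulator controls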;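 also: PAF is a Pseudomonas aeruginosa culture filtrate used as stimulus; plate controls were PAF-stimulated DMSO wells for no effect and unstimulated DMSO wells for full effect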
TROY signal inh: inhibitors of TROY-driven NF-kB signaling, primary screen, Q293 LMP1-TROYcd cells, NF-kB luciferase, uHTS. AID 1347056, 2019. hit rate 0.98% among 360,000. inhibition, % at 10 µM. Q293 LMP1-TROYcd NF-kB luciferase reporter, 4 h;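 active = compounds whose plate-normalised and pattern-corrected inhibition of the luciferase reporter signal at the single screening dose is 50% or more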
HIF-2a block: HIF-2a reporter inhibitors, primary screen, luminescence, 786-0 RCC cells. inhibition, % at 18.8 µM. hit rate 0.72% among 360,000. 786-0 RCC cells HIF-2a reporter, luciferase luminescence, overnight;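 active = inhibition of the luminescence signal of 40% or more relative to plate controls, in a single-dose primary screen at 18.75 µM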
Peg3 prom inh: Peg3 promoter-driven luciferase inhibitors, primary screen, cell-based, HeLa, luciferase luminescence. HeLa PEG-Prom luciferase reporter, overnight. inhibition, % at 20 µM. hit rate 1.7% among 360,000;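 active = inhibition of at least 50% at 20 µM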
Active calls of the source: *; nt = not tested or not shown.

SMILES | KKLEB tox | TWEAK Fn14 block | CF NFkB block | TROY signal inh | HIF-2a block | Peg3 prom inh
Cc1nc2nc(C)c(CCC(=O)O)c(C)n2n1 | 2.3 | -19.3 | -5.2 | -10.5 | -4.4 | 10.9
CCCN(CC(=O)Nc1ccccc1OC)C(=O)c1cccc(S(=O)(=O)Nc2ccc(OC)cc2)c1 | -3.1 | 2.6 | 23.7 | -11.3 | 8.2 | 27.8
O=C(CN1C(=O)c2ccccc2S1(=O)=O)NCc1ccccc1Cl | -1.0 | -9.5 | 6.7 | -5.1 | 4.7 | -2.6
COCCCN(Cc1cc(OC)c(OC)c(OC)c1)C(=S)Nc1cccc(Cl)c1 | 6.3 | 4.2 | 7.8 | 6.2 | 4.3 | 13.2
COc1ccc(N/C(N)=N/c2nc(C)cc(C)n2)cc1 | -0.3 | -50.2 | -31.6 | -4.5 | -7.9 | 4.7
Cc1cc(C(=O)O)ccc1-c1ccc(/C=C2\NC(=O)N(Cc3ccc(F)cc3)C2=O)o1 | -3.9 | -6.4 | 30.1 | -3.1 | 8.2 | 8.6
CCCCCn1cnnc1SCC(=O)c1c(N)n(C2CC2)c(=O)[nH]c1=O | 7.9 | 0.6 | -2.9 | -19.4 | 8.7 | -10.4
O=S(=O)(c1ccc(Cl)cc1)N1CCSC1c1ccco1 (configuration not stated) | 3.9 | 3.0 | 2.0 | 66.7* | 17.1 | 18.9
COc1ccccc1C(=O)NC(=S)Nc1cccnc1Cl | -10.9 | 95.4* | -19.4 | 78.3* | 7.4 | -91.3
CCOc1ccc2nc(NC3=NC(c4ccc(OC)cc4)CC(=O)N3)nc(C)c2c1 (configuration not stated) | -16.0 | -37.0 | 10.9 | -10.3 | 13.8 | 62.4*
CC(C)N(C(=O)Cn1c(=O)oc2ccccc21)c1ccccc1 | -6.8 | -20.1 | 10.3 | -20.8 | 15.4 | 6.6
N#C/C(=N/Nc1ccc(S(=O)(=O)N2CCOCC2)cc1)C(N)=O | 12.6 | -1.9 | -8.2 | -2.1 | 5.7 | 10.4
CN(C)c1ccc(Sc2ccc3nc(N)nc(N)c3c2)cc1 | -31.4 | 31.5 | 23.8 | 32.1 | -4.3 | 105.4*
Cc1cc(C(F)(F)F)nn1CC(=O)NNC(=S)Nc1ccc(F)cc1 | 6.7 | 9.5 | 8.3 | -9.2 | 6.7 | 14.1
Cc1nc([N+](=O)[O-])c(Br)n1Cc1ccccc1 | -3.0 | 6.3 | 34.1 | 9.2 | 18.3 | -1.0
Cc1cc(C(=O)Cn2nnc3ccccc3c2=O)c(C)n1-c1ccccc1F | -32.9 | 73.1* | -2.0 | 81.8* | -54.8 | -24.6
C/C(N)=C(/C#N)C(=O)CSc1nnc(-c2ccc3c(c2)OCO3)o1 | 0.2 | 83.0* | -6.3 | 44.8 | -102.8 | -52.9
Cc1ccc([C@H]2N[C@]3(CCCN(Cc4ccc(F)cc4)C3=O)[C@H]3C(=O)N(Cc4ccccc4)C(=O)[C@@H]23)cc1 | -7.2 | 14.9 | 13.8 | 2.2 | 10.9 | 17.5
COc1cc2sc3ccc(-c4ccc(CN5CCOCC5)cc4)cc3c(=O)c2cc1OC | -20.2 | 2.0 | -232.9 | -19.3 | -183.5 | 99.2*
COC(=O)[C@@]12C[C@@H](CC(=O)NCc3cccc(C(F)(F)F)c3)C(=O)N(Cc3cccc4ccccc34)C1=CCC(C)(C)C2 | nt | nt | nt | nt | 5.4 | nt
O=C(Cn1cc(S(=O)(=O)Cc2cccc([N+](=O)[O-])c2)c2ccccc21)N1CCOCC1 | -11.3 | 18.9 | -15.3 | 16.2 | 7.9 | 15.2
CC1=CN2C(=N)/C(=C/c3ccco3)C(=O)N=C2S1 | -2.6 | 81.2* | -17.5 | 40.0 | -194.2 | -333.0
COc1cc2c(cc1OC)C(c1ccc(-c3ccc(Cl)c(Cl)c3)o1)=NCC2 | -30.8 | 75.5* | -7.5 | 47.4 | 2.4 | 85.1*
O=C(/C=C/c1ccco1)NCCc1ccccc1 | 6.5 | -8.5 | -2.8 | 8.1 | -196.3 | -249.7
NC(CSCc1cccc(Br)c1)C(=O)O (configuration not stated) | -1.4 | -4.4 | 10.7 | 7.2 | 8.0 | -3.2
SMILES | KKLEB tox | TWEAK Fn14 block | CF NFkB block | TROY signal inh | HIF-2a block | Peg3 prom inh
Cc1[nH]c(=O)[nH]c(=O)c1S(=O)(=O)Nc1ccc(F)c([N+](=O)[O-])c1 | 4.1 | -18.4 | 1.8 | -6.8 | 3.7 | 17.6
O=C(NC(=S)Nc1cc(-c2nc3ccccc3[nH]2)ccc1Cl)c1ccc2c(c1)OCO2 | -36.6 | 87.0* | -9.3 | 53.3* | -275.4 | 100.4*
c1ccc(Nc2nnc(-c3cccnc3)s2)cc1 | -5.7 | 51.1* | -12.5 | -6.0 | -122.7 | -180.6
COc1ccc(Cn2c(C)nc3c(c2=O)c2nc4ccccc4nc2n3Cc2ccco2)cc1 | -14.3 | 52.3* | 14.3 | 8.9 | 6.1 | 33.6
O=C(c1cc(-c2ccccc2Cl)nc2ccc(Br)cc12)N1CCN(c2ccccn2)CC1 | 8.2 | 58.2* | 2.7 | 69.3* | 15.2 | 92.2*
O=C1/C(=C\c2ccc(-c3ccccc3[N+](=O)[O-])o2)C(c2ccccc2)=NN1c1ccccc1 | -4.0 | -12.3 | 16.8 | 27.0 | 14.3 | 15.4
COc1ccc(OC)c(NC(=O)COC(=O)c2c3c(nc4ccccc24)CCCC3)c1 | -47.5 | 55.1* | 37.0 | 29.0 | -8.6 | 78.2*
COc1ccc(OCC(=O)c2c[nH]c3ccccc23)cc1 | -7.4 | -12.6 | 37.0 | -28.9 | -168.0 | -173.3
COC1=C(OC)C(=O)C(CCCCCCCCCCO)=C(C)C1=O | 1.7 | 76.8* | 32.1 | 50.4* | 5.0 | -22.4
C[C@H]1COC(=O)[C@H](Cc2ccc(F)cc2)CC/C=C/C[C@@H](CC(=O)N[C@@H](CO)Cc2ccccc2)C(=O)N1 | -2.1 | -2.6 | -9.9 | 6.3 | 12.2 | 16.1
COc1ccc(C)cc1NC(=O)COC(=O)C1COc2ccccc2O1 (configuration not stated) | -1.0 | 2.6 | 7.0 | 15.2 | 3.9 | 12.9
COc1ccc(C2=NOC(Cn3nc(C(=O)NCc4cccc(C(F)(F)F)c4)cc3-c3ccccc3)C2)cc1 (configuration not stated) | -2.5 | 24.6 | -5.9 | 8.1 | -5.8 | 7.2
COc1ccc(CNc2nc3c(c(=O)n(Cc4ccc(F)cc4)c(=O)n3C)n2C)cc1 | 24.2 | 22.1 | 23.0 | 36.7 | 26.7 | 50.3*
CCCCCCCN(C(=O)CCl)c1cccc(C)c1 | -87.4* | 17.1 | 78.2* | -8.7 | 19.1 | 6.3
CN(C(=O)C1Cc2c(-c3ccc(Cl)cc3)ccnc2O1)c1ccccc1 (configuration not stated) | -11.4 | -14.3 | -4.6 | -1.5 | 2.8 | 14.9
O=c1[nH]c2ccccc2c(O)c1SCCO | 2.2 | 3.7 | -12.5 | -13.3 | 15.6 | 1.0
N=c1c2c(ncn1Cc1ccco1)Oc1ccc3ccccc3c1C2c1ccccc1 (configuration not stated) | -23.2 | 12.5 | 17.2 | 36.1 | 13.1 | 56.9*
Cn1c(=O)c([N+](=O)[O-])c(-n2ccnc2)c2ccccc21 | 0.6 | 21.8 | -7.0 | -1.7 | 6.4 | 54.6*
